# Results taken from the supplement of paper PMC10338343.
# ± gives the standard deviation.
# System: EfPiwi piRISC loaded with L1MC piRNA (26 nt)
# Assay: pre-steady-state target cleavage rate (min^-1); auxiliary factor: 500 nM Ephydatia muelleri Gtsf1; guide: L1MC piRNA 5'p-UAACUAAAUACUAUGCAAGCUGUAGG; MIWI and MILI are mouse PIWI proteins and EfPiwi is from a freshwater sponge; tags in brackets are library labels; higher = faster piRNA-guided slicing of the target
# How it was run: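 Active affinity-purified piRISC (1 nM) loaded with one synthetic guide was mixed with a transcribed, DNA-blocked target RNA library (0.1 nM), with or without 500 nM GTSF1 partner protein, in HEPES–potassium acetate buffer at 33 °C for 0–8 or 0–960 min. Uncleaved targets were sequenced, normalised to depth and to weakly complementary targets, and pooled across three trials, with k3 capped at 0.0001 min^-1. The pre-steady-state cleavage rate was determined with a burst-and-steady-state fit.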
row,Sequence,pre-steady-state target cleavage rate
1,UCCUCGUACAGCUUGCAUAGUUUUUAGUUA,0.0267 ± 0.0072
2,UCCUCGAACAGCUUGCAUAGUAUUUAGUAA,0.0173 ± 0.0064
3,UCCUGGUACAGCUUCCAUAGUAUUUAGAAA,0.00336 ± 0.0013
4,UCCUGGUACUGCUUGCAUAGUAUUUAGUUA,0.0105 ± 0.0034
5,UCCUCCUACAGUUGCAUAGUAUUUAGUUA,0.0777 ± 0.021
6,UCCUGGAUCCGCUUGCAUAGUAUUUAGUUA,0.146 ± 0.029
7,UCCUGGAUGUCGAACGACAGUAUUUAGUUA,< 0.0001
8,UCCUGGAACGCUUGCAUAGUAUUUAGUUA,0.0259 ± 0.0076
9,UCCUGCUACAGCUUGCAUAGUAUUGUAGUUA,0.00279 ± 0.0016
10,UCCUGGAACAGCUUGCAUAGUAUUUUGUUA,0.00368 ± 0.0018
11,UCCUGGAUGUCGAACCAUGGUAUUUAGUUA,< 0.0001
12,UCCUGGAUGUCGAACGUAUGUAUUUUGUUA,< 0.0001
13,UCCUGCUACAGCUUGCAUAGUAAAUAGUAA,0.00351 ± 0.0022
14,UCCUGGAUGUCGAACGUAAGGAUUUAGUUA,< 0.0001
15,UCCUGGAUGUCGAUGCAAAGUAUUUUGUUA,< 0.0001
16,UCCUGGUACAGCUUGCAUAGUAUUUAGUUUA,0.0765 ± 0.024
17,UCCUGGAACAGCUUGGAUAGUAUUUAGUUA,0.0302 ± 0.0072
18,UCCUGGAUGAGCUUGCAUAGUAUUUACAAA,0.00416 ± 0.0028
19,UCCUGCUACAGCUUGCAUAGUACUUAGUUA,0.00608 ± 0.0018
20,UCCUGCUACAGCUUGCAUAGUAAUUUCAAA,0.00378 ± 0.0027

row,Sequence,pre-steady-state target cleavage rate
1,UCCUGGAUGUCGAACCAUACUAAUUAGUUA,< 0.0001
2,UCCUCCUACAGCUUGUCAUAGUAUUUAGUUA,0.0546 ± 0.016
3,UCCUGGAUGUCGAUGCAUACUAUUAAGUUA,< 0.0001
4,UCCUCCUACAGCUUGCCUAGUAUUUAGUUA,0.0514 ± 0.014
5,UCCUGCUAGUGCUUGCAUAGUAUUUAGUAA,0.00297 ± 0.0015
6,UCCUGGAACUGCUUGCAUAGUAUUUAGUUA,0.0203 ± 0.006
7,UCCUCCUACAGCUAGCAAAGUAUUUAGUUA,0.0276 ± 0.0094
8,UCCUGGAUGUCGAACCAUAGUAUUUGUUA,< 0.0001
9,UCCUGGAUGAGCUUGCAUAGUAUUUAGUUUA,0.0215 ± 0.0067
10,UCCUGCAUGAGCUUGCAUAGUAUUUAGUUA,0.0163 ± 0.0047
11,UCCUGGAACAGCCUUGCAUAGUAUUUAGUUA,0.0147 ± 0.0046
12,UCCUGGAUCAGCUUGCAUAGUAAUAAGUUA,0.00234 ± 0.0018
13,UCCUCCUACAGCUUGGUUAGUAUUUAGUUA,0.0149 ± 0.006
14,UCCUGGAUGUCGUUGGUUAGUAUUUAGUUA,< 0.0001
15,UCCUGGAACAGCUUGCAUCGUAUUUAGUUA,0.0172 ± 0.0048
16,UCCUGGAUGUCGAACGUAAGUAUUUGGUUA,< 0.0001
17,UCCUGGAUGUCGUUGCAUAGAUAAAUCAAA [g11:g18:cont:t1A],< 0.0001
18,UCCUGGAUCAACUUGCAUAGUAUUUAGUUA,0.0635 ± 0.018
19,UCCUGGAUGAGCUUGCAUACUAUUUAGAAA,0.00478 ± 0.0029
20,UCCUGCUAGAGCUUGCAAAGUAUUUAGUUA,0.00607 ± 0.0018
